Screening data deposited in PubChem BioAssay by several laboratories.
proKLK7 act – activators of human kallikrein-7 zymogen; actives 0.9% (n = 370,000); P49862; activation, % at 7 µM; purified proKLK7, EDANS-DABCYL substrate fluorescence; 100% is mature enzyme control, 0% vehicle;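 active = activation above the mean of all tested compounds plus 3 SD, computed per campaign excluding outliers beyond control limits, cut at about 13% in these data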
Target sequence (P49862 whole entry, looked up): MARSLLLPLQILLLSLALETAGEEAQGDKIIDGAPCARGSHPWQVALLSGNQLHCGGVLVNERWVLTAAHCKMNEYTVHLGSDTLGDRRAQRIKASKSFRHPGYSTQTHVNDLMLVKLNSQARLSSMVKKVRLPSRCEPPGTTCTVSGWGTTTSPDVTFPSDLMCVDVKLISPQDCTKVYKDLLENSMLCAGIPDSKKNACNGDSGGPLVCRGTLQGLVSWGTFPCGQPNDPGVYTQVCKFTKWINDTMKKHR
sPLA2-III inh – Blocks human group III sPLA2 activity. Q9NZ20. QFRET BODIPY PC-A2 liposome hydrolysis, fluorescence. inhibition, % at 12.2 µM. actives 0.56% (n = 370,000);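 active = inhibition above mean plus 3 SD of compounds lying within the high and low control bounds, cut at about 19% in these data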;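 also: 0% = median of test compound wells and 100% = no enzyme DMSO wells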
CendR NRP1 mod – modulators of CendR peptide binding to human neuropilin-1; actives 0.85% (n = 360,000); AID 602438; inhibition, % at 25 µM; FAM-RPARPAR peptide binding to NRP-1, fluorescence polarization; O14786;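 active = inhibition or corrected inhibition above about 18%, plus a signal ratio from 0.5 to 1.5, limit read from the data, passing the limit was not always enough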
ADAM10 inh – inhibitors of human ADAM10. actives 0.62% (n = 370,000). O14672. inhibition, % at 7 µM. recombinant ADAM10, EDANS/DABCYL FRET peptide cleavage, 3 h;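 active = inhibition above a per-campaign cutoff equal to the mean of compounds falling between control-based bounds plus 3 SD, cut at about 20% in these data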;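 also: 0% = DMSO wells while the 100% control is not disclosed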
ADAM17 inh – inhibitors of human ADAM17. actives 0.83% (n = 370,000). AID 720648. recombinant ADAM17, EDANS/DABCYL FRET peptide cleavage. inhibition, % at 6.95 µM;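 active = inhibition above the mean of compounds lying between control limits plus 3 SD, set per campaign, cut at about 8.5% in these data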;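 also: 0% = DMSO-only wells as the low control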
ADAM10 confirm – confirmation of inhibitors of human ADAM10; inhibition, % at 6.95 µM; ADAM10 QFRET peptide cleavage, EDANS fluorescence; shares compounds with ADAM10 inh; actives 1% (n = 2,100);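 active = inhibition above about 20% chosen separately for each screening run, limit read from the data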;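 also: 0% = DMSO wells and 100% = marimastat wells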
ADAM17 ctr – counter-screen for ADAM10 exosite inhibitors: inhibitors of human ADAM17 | shares compounds with ADAM10 inh | ADAM17 QFRET peptide cleavage, EDANS fluorescence | inhibition, % at 6.95 µM | actives 0.5% (n = 2,100);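 active = mean triplicate inhibition above the solvent-only control wells' mean plus 3 SD, cut at about 12% in these data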;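 also: 0% = DMSO wells and 100% = marimastat wells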
ADAM10 counter – inhibits human ADAM10 in ADAM17 exosite counter-screen. actives 47% (n = 2,900). inhibition, % at 6.95 µM. recombinant ADAM10, EDANS/DABCYL FRET peptide cleavage, 3 h. AID 743256. shares compounds with ADAM17 inh;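 active = mean inhibition over the triplicate runs exceeds the activity threshold set in the earlier primary screen, cut at about 20% in these data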;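 also: 0% = DMSO wells and 100% = marimastat wells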
ADAM17 confirm – confirmation of inhibitors of human ADAM17 | shares compounds with ADAM17 inh | recombinant ADAM17, EDANS/DABCYL QFRET peptide cleavage | inhibition, % at 6.95 µM | actives 65% (n = 2,900) | AID 743257;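 active = mean inhibition across replicates above the hit cutoff set in the primary screen, cut at about 8.5% in these data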;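 also: 0% = DMSO wells and 100% = marimastat wells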
Starred values were filed as active, the others as inactive; i = inactive; . = no result given. Most compounds without a hit are left out; they make up all but 3.4% or so of the library.

SMILES	proKLK7 act	sPLA2-III inh	CendR NRP1 mod	ADAM10 inh	ADAM17 inh	ADAM10 counter	ADAM17 confirm	others
Cc1cc(N=Nc2ccccc2C)ccc1N	-1	11	22	23*	6	.	.	ADAM10 confirm=2;ADAM17 ctr=0
S=C(NCCc1ccccc1)N1Cc2ccc(Br)cc2-n2nncc2C1	1	-6	-1	17	11*	25*	14*
COc1ccc(-n2nnnc2C(c2ccccc2OC(F)(F)F)N2CCC3(CC2)C(=O)NCN3c2ccccc2)cc1 (stereo unspecified)	-1	-26	15	25*	9.4*	31*	15*	ADAM10 confirm=7;ADAM17 ctr=2
O=C(NN=Cc1ccc(N(CCCl)CCCl)cc1)C(=O)c1c[nH]c2ccccc12	-6	-13	5	11	15*	11	13*
COC(=O)C1=C(c2ccc(-c3ccccc3)c(F)c2)C[C@@H]2CC[C@H]1N2C(=O)NCCc1ccccc1	-1	-12	9	19	9.0*	13	7
CCC(C)C1NC(=O)C(NC(=O)C(CC(C)C)N(C)C(=O)C2CCCN2C(=O)C(C)O)C(C)OC(=O)C(Cc2ccc(OC)cc2)N(C)C(=O)C2CCCN2C(=O)C(CC(C)C)NC(=O)[C@H](C)C(=O)[C@H](C(C)C)OC(=O)CC1O (stereo partly specified)	0	-20	3	26*	12*	2	5	ADAM10 confirm=0;ADAM17 ctr=-1
CC(=O)OC1CC(OC2C(O)CC(OC3C(O)CC(OC4CCC5(C)C(CCC6C5CCC5(C)C(C7=CC(=O)OC7)CCC65O)C4)OC3C)OC2C)OC(C)C1OC1OC(CO)C(O)C(O)C1O (stereo unspecified)	0	-20	5	-4	0	.	.
Cc1ccc(Cn2nnnc2CN2CCC(n3nnc4cc(C)ccc43)CC2)cc1	0	-43	-2	10	9.3*	4	6
CCOC(=O)[C@@H]1[C@H]2COc3ccc(Br)cc3[C@@H]2N2C(=O)N(c3cccc(C)c3)C(=O)[C@]12C	0	0	1	20*	4	.	.	ADAM10 confirm=4;ADAM17 ctr=1
O=C(NCCN1CCC2(CC1)C(=O)NCN2c1ccccc1)c1ccc(F)cc1F	0	-5	.	-1	1	.	.
O=C1NCN(c2ccccc2)C12CCN(C(CCc1ccccc1)c1nnnn1C1CCCCC1)CC2 (stereo unspecified)	1	-3	6	-5	-2	.	.
N#Cc1ccc(NC(=S)N2Cc3ccc(Br)cc3-n3nncc3C2)cc1	0	11	.	-9	0	.	.
COC(=O)C1=C(c2ccc(F)cc2OCc2ccccc2)C[C@@H]2CC[C@H]1N2C(=O)NCc1ccc(N(C)C)cc1	1	6	4	20*	9.7*	14	7	ADAM10 confirm=7;ADAM17 ctr=3
Clc1ccc([C@H]2CC3CCC2N3)cn1 (stereo partly specified)	0	13	.	-20	0	.	.
O=C(O)c1cc2ccccc2n1C1CCN(Cc2ccccc2)CC1	0	-1	.	-1	0	.	.
COc1ccc2nc(-c3ccc(CN4CCC(n5nnc6ccccc65)CC4)cc3)c(-c3ccccc3)nc2c1	-42	5	.	-190	-41	.	.
COC(=O)C1=C(c2ccc(OC(F)(F)F)cc2)C[C@@H]2CC[C@H]1N2C(=O)NCc1cc(C)oc1C(F)(F)F	0	9	13	19	11*	29*	15*
COC(=O)C1=C(c2ccccc2OCc2ccccc2)C[C@@H]2CC[C@H]1N2C(=O)NCc1ccc(Cl)cc1	-1	-17	0	19	9.7*	17	11*
Oc1ccc(Cl)cc1Cc1ccccc1	0	-8	8	0	8.7*	18	7
CCN(c1ccc(C(O)(C(=O)OC)C(F)(F)F)cc1)S(=O)(=O)c1ccccc1 (stereo unspecified)	0	-8	3	3	-1	.	.
COC(=O)C1=C(c2ccccc2OCc2ccccc2)C[C@@H]2CC[C@H]1N2C(=O)NCc1ccc(OC)c(OC)c1	1	-11	1	16	12*	6	6
COC(=O)C1=C(c2ccc(OC(F)(F)F)cc2)C[C@@H]2CC[C@H]1N2C(=O)NCc1ccc(F)cc1	-1	0	5	15	3	.	.
CCOC(=O)C(O)(c1ccc(NC(=S)NC(=O)c2ccc(Cl)cc2Cl)cc1)C(F)(F)F (stereo unspecified)	0	-7	9	18	9.6*	24*	14*
CCCCn1c(N)c(C(=O)OCCOC)c2nc3ccccc3nc21	0	0	-5	i	-289	.	.
CCOC(=O)c1c(NC(=O)c2c(N)n(CCCOC)c3nc4ccccc4nc23)sc2c1CCCC2	0	-3	6	-12	-8	.	.
SMILES	proKLK7 act	sPLA2-III inh	CendR NRP1 mod	ADAM10 inh	ADAM17 inh	ADAM10 counter	ADAM17 confirm	others
Cc1cc(N2CCNC[C@@H]2C)ccc1N1CC[C@@H](O)C1	1	4	.	-5	-2	.	.
COCC(C)OC(=O)c1c(N)n(Cc2ccco2)c2nc3ccccc3nc12 (stereo unspecified)	1	-15	-43	i	i	.	.
O=C(NC(Cc1ccccc1)P(=O)(O)Oc1ccccc1)OCc1ccccc1 (stereo unspecified)	0	-3	.	0	-1	.	.
O=C(NCCN1CCC2(CC1)C(=O)NCN2c1ccccc1)C(c1ccccc1)c1ccccc1	1	-1	.	-9	-4	.	.
CCOC(=O)C(O)(c1ccc(N(CC)S(=O)(=O)c2ccccc2)cc1)C(F)(F)F (stereo unspecified)	1	-23	9	27*	14*	12	5	ADAM10 confirm=0;ADAM17 ctr=0
COC(=O)C1=C(c2ccc(F)cc2OCc2ccccc2)C[C@@H]2CC[C@H]1N2C(=O)NCCc1ccc(F)cc1	1	-13	-2	27*	11*	29*	13*	ADAM10 confirm=9;ADAM17 ctr=2
COC(=O)C1=C(c2ccc(-c3ccccc3)c(F)c2)C[C@@H]2CC[C@H]1N2C(=O)NCCOc1ccc(OC)cc1	1	-21	-4	40*	22*	21*	12*	ADAM10 confirm=5;ADAM17 ctr=2
O=C(CN1CCOCC1)c1cccc2ccccc12	-1	0	19	2	-1	.	.
COc1ccc(-n2nnnc2C(c2ccccc2OC(F)(F)F)N2CCC(n3c(=O)[nH]c4ccccc43)CC2)cc1 (stereo unspecified)	0	-22	3	30*	10*	34*	20*	ADAM10 confirm=7;ADAM17 ctr=2
CCC(NC(=O)OCc1ccccc1)P(=O)(Oc1ccccc1)Oc1ccccc1 (stereo unspecified)	1	-5	.	7	1	.	.
COC(=O)C1=C(c2cccc(OCc3ccccc3)c2)C[C@@H]2CC[C@H]1N2C(=O)NCCOc1ccc(OC)cc1	1	-14	6	26*	10*	19	14*	ADAM10 confirm=6;ADAM17 ctr=2
